From PubChem BioAssay (NCATS) come the findings set out here.

Assay [1] in a line: NCATS anti-infectives library activity on HEK293 viability as a counter-qHTS vs the C. elegans viability qHTS (AID 1745854). Note: % is set by controls: 0 for no effect and ±100 for the full control effect. Summed up: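 Compounds were acoustically plated (several concentrations, 1:5, final up to 41.7 uM), then 1500 HEK293 cells added per well and incubated 24 hr at 37C, 5% CO2. CellTiter-Glo was added and luminescence read after 10 min.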
In general terms: In qHTS, concentration-response curves come from the screen itself.

Assay [2] is described as follows: Viability counterscreen for antagonist of constitutive androstane receptor (CAR) against the NCATS DSHEA and TCM libraries (AID 1794837).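 Note: compound exposure lasted 24 h before viability reading; 0% is about no effect.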 The method in brief:
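Viability was measured by CellTiter-Fluor fluorescence (405/540 nm, 1 hr) in HepG2-CYP2B6-hCAR cells. Cells were co-treated 24 hr with 48 uM CITCO (final), antagonist mode, and test substances.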
For orientation: A counterscreen serves to expose hits that act by an unwanted route or on another target.

A short description of assay [3]: Viability counterscreen for agonist of constitutive androstane receptor (CAR) against the NCATS DSHEA and TCM libraries (AID 1794838).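 Note: cells exposed to compound for 24 h; 0% is about no effect.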 The method in brief: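 Cell viability, from CellTiter-Fluor fluorescence (405/540 nm), was scored after a 24 h, 37C exposure of HepG2 cells carrying CYP2B6 reporter and hCAR to test substances in presence of 0.75 uM PK11195.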
Assay [4] concerns the target Nuclear receptor subfamily 1 group I member 3 (Homo sapiens) (UniProt Q14994). Put plainly: Primary qHTS for agonist of constitutive androstane receptor (CAR) against the NCATS DSHEA and TCM libraries (AID 1794839).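 Note: HepG2 cells expressing human CAR with a CYP2B6 reporter plus PK11195 antagonist; luciferase reporter luminescence read with ONE-Glo; 0% is about no effect.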 The method in brief: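 Agonist mode in presence of hCAR antagonist PK11195 (0.75 µM final): test substances, 24 h, 37 °C, on HepG2-CYP2B6-hCAR cells. Same-well readouts: fluorescence viability, then ONE-Glo luminescence; CITCO as reference agonist.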

Assay [5] can be described thus: HepG2 viability counterscreen (readout 2: ATP content) against the NCATS DSHEA and TCM libraries (AID 1794840).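 Note: HepG2 cells exposed to substances for about 24 h; 0% is about no effect.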 Summed up: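 Readout 1: cellular protease activity, GF-AFC substrate (25 uM final, 30 min, fluorescence 380/510 nm). Readout 2: ATP content by CellTiter-Glo luminescence after 30 min at RT. Both follow ~24 h exposure of HepG2 cells (1,000/well) to substances.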

Assay [6] concerns the target Cytochrome P450 2D6 (Homo sapiens) (UniProt P10635). The assay is described as follows: qHTS for inhibitors of CYP2D6 against the NCATS DSHEA and TCM libraries (AID 1919972). Note: % is set by controls: 0 for no effect and ±100 for the full control effect. Summed up: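 Luminescent P450-Glo read-out of CYP2D6 turnover of a luciferin substrate after NADPH-driven reaction of 30-45 min at room temperature. Compounds were first preincubated 15 min with enzyme at titrated concentrations; quinidine was the intraplate control.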

Assay [7] deals with Cytochrome P450 2C9 (Homo sapiens) (UniProt P11712). The assay is described as follows: qHTS for inhibitors of CYP2C9 against the NCATS DSHEA and TCM libraries (AID 1919973). Note: potency is the fitted concentration of half-maximal effect. Summed up:
(§1)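 Read-out is luminescence after P450-Glo detection (30 min, RT). Before that: 15 min compound–enzyme preincubation, then 30-45 min reaction with 1x NADPH regeneration solution, substrate concentration isoform-specific.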

Assay [8] concerns the target Cytochrome P450 2C19 (Homo sapiens) (UniProt P33261). Put plainly: qHTS for inhibitors of CYP2C19 against the NCATS DSHEA and TCM libraries (AID 1919974).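 Note: luminescence from luciferin released by CYP2C19 oxidation of a pro-luciferin substrate; % is set by controls: 0 for no effect and ±100 for the full control effect.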 The method in brief: as §1
A short description of assay [9]: KB-3-1 P-gp reporter qHTS against the NCATS DSHEA and TCM libraries (AID 1919975). Note: 0% is about no effect. The method in brief:
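Cell viability by CellTiter-Glo luminescence following ~72 h compound exposure (concentration-response). Uses parental, non-P-gp-overexpressing KB-3-1 line, 500 cells/well in DMEM/10% FBS, attached ~4 h before dosing.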

Assay [10] deals with Cytochrome P450 1A2 (Homo sapiens) (UniProt P05177). The assay is described as follows: qHTS for inhibitors of CYPIA2 against the NCATS DSHEA and TCM libraries (AID 1919976).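 Note: light from luciferin formed by CYP1A2 from a pro-luciferin substrate; series mostly up to about 37 µM; % is set by controls: 0 for no effect and ±100 for the full control effect.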 Summed up: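 CYP1A2 + luciferin substrate, 100 mM KPO4-type buffer; cmpd 15 min RT; 1x NADPH regen, 30-45 min RT dark; detection reagent 30 min RT; luminescence. Minus-enzyme wells as background; furafylline intraplate control.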

The nature of assay [11]: qHTS Counterscreen for compound interference against the NCATS DSHEA and TCM libraries (AID 1919978).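 Note: compounds preincubated with 1 µM D-luciferin or buffer before detection reagent; % of control where 0% means no effect.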 The following applies: firefly luciferase detection reagent interference, luminescence. The method in brief:
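With 1 uM D-luciferin or phosphate buffer only, compounds at final 19.5 nM–39.8 uM were incubated for 15 min at room temperature. Luciferase detection reagent was then added, and luminescence was measured after a further 30 min at room temperature.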

Assay [12] deals with Nuclear receptor subfamily 1 group I member 2 (Homo sapiens) (UniProt O75469). Put plainly: Dual reporter qHTS for agonist of Pregnane X Receptor (hPXR) against the NCATS DSHEA and TCM libraries: Luminescence readout (AID 1920059). Note: 0% is about no effect. Summed up:
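Luminescent PXR reporter read (ONE-Glo) after a CellTiter-Fluor viability read, following 24 h, 37C treatment of HepG2 cells stably carrying hPXR-Luc.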

Assay [13] has the same target. The assay is described as follows: Dual reporter qHTS for antagonist of Pregnane X Receptor (hPXR) against the NCATS DSHEA and TCM libraries: Luminescence Readout (AID 1920060).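 Note: HepG2 cells carrying hPXR luciferase reporter stimulated with rifampicin at 2 µM; 0% is about no effect.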 The method in brief: (§2)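 HepG2 hPXR-Luc, 2000 cells/well, charcoal-stripped FBS medium; 5 h attach; RIF 2 uM final; 24 h 37C/5% CO2; CellTiter-Fluor 1 h, fluor 405/540; ONE-Glo 30 min RT, lum.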

Assay [14] in a line: Dual reporter qHTS for antagonist of Pregnane X Receptor (hPXR) against the NCATS DSHEA and TCM libraries: Fluorescence Readout (AID 1920061). Note: 0% is about no effect. Summed up:
as §2

A short description of assay [15]: NCATS anti-infectives library activity on the primary C. elegans qHTS viability assay (AID 1745855; calls by dose curve). Summed up:
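Viability read-out is GFP fluorescence of PE254-GFP-FLuc C. elegans, measured by laser cytometry (488 nm) at day 0, 3 and 7. Ten L1 worms per well were incubated 7 days at 21 °C with compounds and bacterial capsules in S medium.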

Assay [16] concerns the target Glutathione peroxidase 1 (Homo sapiens) (UniProt P07203). Put plainly: Primary qHTS Assay for Inhibitors of Recombinant Selenoprotein Glutathione Peroxidase 1 (GPX1) (AID 1845191). Note: nearly all actives have a fitted effect of over 65% in size. Summed up: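 10 nM GPX1 + cpd, 30 min RT; start w/ 1 mM GSH, 0.5 mM cumene hydroperoxide, 0.5 mM NADPH, 100 nM GR, 0.01% BSA; buffer 50 mM Tris-HCl pH 7.5, 2 mM EDTA, 150 mM NaCl; Fl 340/450, 0 & 15 min.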

For assay [17], the target named is Phospholipid hydroperoxide glutathione peroxidase GPX4 (Homo sapiens) (UniProt P36969). The assay is described as follows: Primary qHTS Assay for Inhibitors of Recombinant Selenoprotein Glutathione Peroxidase 4 (GPX4) (AID 1845192). Note: nearly all actives have a fitted effect of over 65% in size. Summed up: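 NADPH consumption, followed by fluorescence at 340/450 nm between 0 and 15 min, reports GPX4 activity via coupled glutathione reductase (100 nM). Enzyme 200 nM was pre-exposed to compound 30 min; 0.5 mM cumene hydroperoxide and 1 mM GSH served as substrates.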

Each structure is given as a SMILES string. Values without a mark were called inactive. Records with an inconclusive call do not appear. The source made the active and inactive calls. Unless noted, calls come from the whole dose curve; as a rule, active = well fitted curve in the direction sought with a large enough effect; inconclusive = small, poorly fitted or top-dose-only effect, or another doubt; inactive = no such curve, though single readings can be large; an effect the other way counts as inactive or inconclusive.

Chain of Glutathione peroxidase 1 (Homo sapiens) (P07203 whole entry, looked up): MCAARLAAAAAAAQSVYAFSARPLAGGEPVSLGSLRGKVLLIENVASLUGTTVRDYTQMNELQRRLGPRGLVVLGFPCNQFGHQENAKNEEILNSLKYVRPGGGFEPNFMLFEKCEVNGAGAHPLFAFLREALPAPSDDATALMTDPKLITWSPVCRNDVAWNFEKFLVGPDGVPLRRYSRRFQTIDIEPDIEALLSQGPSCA
Chain of Nuclear receptor subfamily 1 group I member 2 (Homo sapiens) (O75469 whole entry, looked up): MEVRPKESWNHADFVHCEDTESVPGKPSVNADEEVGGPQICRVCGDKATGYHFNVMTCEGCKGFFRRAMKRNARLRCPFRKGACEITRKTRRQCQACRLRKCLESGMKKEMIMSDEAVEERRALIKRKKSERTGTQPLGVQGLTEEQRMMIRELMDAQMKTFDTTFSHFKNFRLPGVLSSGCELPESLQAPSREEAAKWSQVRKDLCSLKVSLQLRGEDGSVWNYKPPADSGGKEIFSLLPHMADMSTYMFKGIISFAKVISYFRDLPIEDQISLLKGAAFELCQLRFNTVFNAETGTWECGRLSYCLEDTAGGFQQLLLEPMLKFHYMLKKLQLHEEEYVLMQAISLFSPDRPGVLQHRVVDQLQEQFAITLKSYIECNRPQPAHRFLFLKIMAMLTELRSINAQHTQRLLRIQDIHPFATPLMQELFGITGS
Chain of Cytochrome P450 2D6 (Homo sapiens) (P10635 whole entry, looked up): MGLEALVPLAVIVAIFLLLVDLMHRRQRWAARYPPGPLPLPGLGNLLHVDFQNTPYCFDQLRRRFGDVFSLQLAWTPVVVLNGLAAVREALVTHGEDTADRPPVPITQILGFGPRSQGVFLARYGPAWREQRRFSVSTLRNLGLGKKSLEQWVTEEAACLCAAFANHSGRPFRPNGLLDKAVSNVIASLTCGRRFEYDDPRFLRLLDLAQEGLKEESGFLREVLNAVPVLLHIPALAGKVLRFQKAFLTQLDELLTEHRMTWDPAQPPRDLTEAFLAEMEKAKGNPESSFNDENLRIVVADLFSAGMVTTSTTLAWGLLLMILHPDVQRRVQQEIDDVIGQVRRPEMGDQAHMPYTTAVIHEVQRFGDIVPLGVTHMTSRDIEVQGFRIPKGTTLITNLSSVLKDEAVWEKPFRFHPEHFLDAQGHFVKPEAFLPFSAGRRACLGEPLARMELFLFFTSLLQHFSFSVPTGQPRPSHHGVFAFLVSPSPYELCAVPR
Chain of Cytochrome P450 1A2 (Homo sapiens) (P05177 whole entry, looked up): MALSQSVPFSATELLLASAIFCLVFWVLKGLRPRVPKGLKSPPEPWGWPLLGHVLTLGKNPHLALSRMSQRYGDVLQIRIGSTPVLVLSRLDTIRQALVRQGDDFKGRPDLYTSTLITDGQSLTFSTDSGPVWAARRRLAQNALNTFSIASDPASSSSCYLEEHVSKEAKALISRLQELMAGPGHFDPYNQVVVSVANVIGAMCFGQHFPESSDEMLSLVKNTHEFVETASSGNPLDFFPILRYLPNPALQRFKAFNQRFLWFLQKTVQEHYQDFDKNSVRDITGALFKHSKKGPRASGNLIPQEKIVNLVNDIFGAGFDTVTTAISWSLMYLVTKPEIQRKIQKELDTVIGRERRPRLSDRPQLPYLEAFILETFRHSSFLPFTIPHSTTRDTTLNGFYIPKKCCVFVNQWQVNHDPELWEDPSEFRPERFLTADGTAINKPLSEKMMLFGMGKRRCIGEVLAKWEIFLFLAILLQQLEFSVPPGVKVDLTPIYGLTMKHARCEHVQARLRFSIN
Chain of Nuclear receptor subfamily 1 group I member 3 (Homo sapiens) (Q14994 whole entry, looked up): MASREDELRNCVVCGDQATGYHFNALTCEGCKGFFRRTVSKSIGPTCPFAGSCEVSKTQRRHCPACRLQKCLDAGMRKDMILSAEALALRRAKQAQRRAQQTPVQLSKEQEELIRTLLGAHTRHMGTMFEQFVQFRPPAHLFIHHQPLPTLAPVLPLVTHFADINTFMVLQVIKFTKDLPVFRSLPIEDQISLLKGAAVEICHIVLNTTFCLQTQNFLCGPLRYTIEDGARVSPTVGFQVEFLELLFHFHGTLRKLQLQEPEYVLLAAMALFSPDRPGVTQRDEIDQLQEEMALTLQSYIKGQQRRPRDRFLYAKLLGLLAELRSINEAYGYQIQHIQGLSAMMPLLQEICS
Chain of Cytochrome P450 2C19 (Homo sapiens) (P33261 whole entry, looked up): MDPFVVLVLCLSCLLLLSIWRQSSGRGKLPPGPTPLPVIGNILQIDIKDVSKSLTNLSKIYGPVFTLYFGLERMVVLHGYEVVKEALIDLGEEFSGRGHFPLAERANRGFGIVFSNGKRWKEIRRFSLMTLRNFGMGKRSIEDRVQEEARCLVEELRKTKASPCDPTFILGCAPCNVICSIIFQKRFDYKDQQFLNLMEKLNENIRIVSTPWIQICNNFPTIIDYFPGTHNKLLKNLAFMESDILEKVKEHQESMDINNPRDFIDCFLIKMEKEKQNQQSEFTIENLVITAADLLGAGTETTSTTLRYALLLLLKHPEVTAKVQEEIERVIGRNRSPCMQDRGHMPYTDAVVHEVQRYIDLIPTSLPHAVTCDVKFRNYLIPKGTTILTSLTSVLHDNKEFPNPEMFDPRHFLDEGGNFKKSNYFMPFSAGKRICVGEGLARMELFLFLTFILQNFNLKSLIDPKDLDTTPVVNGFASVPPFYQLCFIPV
Chain of Phospholipid hydroperoxide glutathione peroxidase GPX4 (Homo sapiens) (P36969 whole entry, looked up): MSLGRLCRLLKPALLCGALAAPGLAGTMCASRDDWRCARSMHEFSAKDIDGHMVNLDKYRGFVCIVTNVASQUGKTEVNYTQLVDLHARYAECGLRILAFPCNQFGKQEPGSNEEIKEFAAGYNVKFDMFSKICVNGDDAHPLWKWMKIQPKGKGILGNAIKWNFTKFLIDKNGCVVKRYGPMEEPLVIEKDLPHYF
Chain of Cytochrome P450 2C9 (Homo sapiens) (P11712 whole entry, looked up, canonical isoform): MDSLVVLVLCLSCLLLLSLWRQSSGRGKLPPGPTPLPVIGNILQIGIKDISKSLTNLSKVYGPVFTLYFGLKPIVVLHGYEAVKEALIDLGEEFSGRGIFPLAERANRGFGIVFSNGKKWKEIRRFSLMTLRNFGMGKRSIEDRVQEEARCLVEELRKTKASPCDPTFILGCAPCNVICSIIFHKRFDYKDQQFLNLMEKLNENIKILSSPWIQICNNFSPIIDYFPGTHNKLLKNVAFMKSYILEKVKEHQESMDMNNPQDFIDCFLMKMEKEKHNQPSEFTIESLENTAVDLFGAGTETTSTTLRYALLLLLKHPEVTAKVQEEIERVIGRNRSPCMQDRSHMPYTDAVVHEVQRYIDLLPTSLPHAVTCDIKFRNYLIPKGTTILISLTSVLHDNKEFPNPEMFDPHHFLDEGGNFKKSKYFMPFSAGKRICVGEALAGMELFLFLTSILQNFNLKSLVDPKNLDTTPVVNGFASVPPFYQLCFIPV

Turning to `O=C(/C=C/c1ccc(O)c2c1[C@H](C(=O)O)[C@@H](c1ccc(O)c(O)c1)O2)O[C@H](Cc1ccc(O)c(O)c1)C(=O)O`, the Potency result in assay [1], in [4], in assay [6], in [8], in [10] and in [12] was “inactive” in each case. The call in assay [2], in [3], in assay [5], in [9], in [13] and in assay [14] was inactive. Besides, in assay [7], the Potency was 14.1 µM (active). Besides, the max response in assay [11] was -1.18%.

Consider `CCCC[C@H](NC(=O)[C@@H]1[C@@H]2[C@H](CN1C(=O)[C@@H](NC(=O)NC1(CS(=O)(=O)C(C)(C)C)CCCCC1)C(C)(C)C)C2(C)C)C(=O)C(=O)NC1CC1`, for which the Potency entry in assay [1] and in assay [15] was “inactive” each time.

Take `Cn1c(=O)cc(N2CCC[C@@H](N)C2)n(Cc2ccccc2C#N)c1=O`: the Potency entry in assay [1], in assay [15], in [16] and in assay [17] was “inactive” throughout.

As for `O=c1cc(-c2ccc(O)c(-c3c(O)cc(O)c4c(=O)cc(-c5ccc(O)cc5)oc34)c2)oc2cc(O)cc(O)c12`, the Potency entry in assay [1] and in assay [15] was “inactive” in each case.

As for `C[C@H]1O[C@@H](O[C@H]2CC[C@@]3(C)C(CC[C@]4(C)[C@@H]3C=CC3=C5CC(C)(C)CC[C@]5(CO)[C@H](O)C[C@@]34C)[C@]2(C)CO)[C@H](O)[C@@H](O[C@@H]2O[C@H](CO)[C@@H](O)[C@H](O)[C@@H]2O)[C@H]1O` (stereo not given in full), the Potency result in assay [1] and in assay [15] was “inactive” in each case.

As to `C[C@H]1CC[C@@]2(O)C(C)(C)[C@@H]3CC[C@@]2(C)[C@H]1C3`, the Potency entry in assay [1] was “inactive”.
